PubChem BioAssay
The source made the active and inactive calls.

Tests used:
[1] = binders of probe aFSTL3 on microarray, primary screen, stem cell growth factor project, biochemical, small-molecule microarray, fluorescence 635/667 (AID 1064); conditions: higher = more signal;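 also: measures binding of the biotinylated anti-FSTL3 antibody to printed compounds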
[2] = binders from COS7 lysate, DM2A8 probe, primary screen, torsin A project, cell lysate, small-molecule microarray, fluorescence 635/667 (AID 1065); conditions: higher = more signal, COS7 lysate expressing mutant human TOR1A
[3] = binders of probe aFGF2 on microarray, primary screen, stem cell growth factor project, biochemical, small-molecule microarray, fluorescence 635/667 (AID 1067); conditions: higher = more signal;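 also: measures binding of biotinylated aFGF2 protein to printed compounds on slides; z-score merges feature fluorescence and signal-to-noise across triplicate slides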
[4] = binders of probe aFGF10 on microarray, primary screen, stem cell growth factor project, biochemical, small-molecule microarray, fluorescence 635/667 (AID 1071); conditions: higher = more signal;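 also: score merges 667 nm spot intensity and signal to noise from triplicate slides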
[5] = biological target: Neurogenic locus notch homolog protein 2 (Homo sapiens) (UniProt Q04721); assay: Notch2 binders on small-molecule microarrays, primary screen, biochemical, small-molecule microarray, 635 nm fluorescence, stem cell growth factors (AID 1073); conditions: Notch2 binding, higher = more signal
Neurogenic locus notch homolog protein 2 (Homo sapiens), sequence (Q04721 whole entry, looked up, canonical isoform): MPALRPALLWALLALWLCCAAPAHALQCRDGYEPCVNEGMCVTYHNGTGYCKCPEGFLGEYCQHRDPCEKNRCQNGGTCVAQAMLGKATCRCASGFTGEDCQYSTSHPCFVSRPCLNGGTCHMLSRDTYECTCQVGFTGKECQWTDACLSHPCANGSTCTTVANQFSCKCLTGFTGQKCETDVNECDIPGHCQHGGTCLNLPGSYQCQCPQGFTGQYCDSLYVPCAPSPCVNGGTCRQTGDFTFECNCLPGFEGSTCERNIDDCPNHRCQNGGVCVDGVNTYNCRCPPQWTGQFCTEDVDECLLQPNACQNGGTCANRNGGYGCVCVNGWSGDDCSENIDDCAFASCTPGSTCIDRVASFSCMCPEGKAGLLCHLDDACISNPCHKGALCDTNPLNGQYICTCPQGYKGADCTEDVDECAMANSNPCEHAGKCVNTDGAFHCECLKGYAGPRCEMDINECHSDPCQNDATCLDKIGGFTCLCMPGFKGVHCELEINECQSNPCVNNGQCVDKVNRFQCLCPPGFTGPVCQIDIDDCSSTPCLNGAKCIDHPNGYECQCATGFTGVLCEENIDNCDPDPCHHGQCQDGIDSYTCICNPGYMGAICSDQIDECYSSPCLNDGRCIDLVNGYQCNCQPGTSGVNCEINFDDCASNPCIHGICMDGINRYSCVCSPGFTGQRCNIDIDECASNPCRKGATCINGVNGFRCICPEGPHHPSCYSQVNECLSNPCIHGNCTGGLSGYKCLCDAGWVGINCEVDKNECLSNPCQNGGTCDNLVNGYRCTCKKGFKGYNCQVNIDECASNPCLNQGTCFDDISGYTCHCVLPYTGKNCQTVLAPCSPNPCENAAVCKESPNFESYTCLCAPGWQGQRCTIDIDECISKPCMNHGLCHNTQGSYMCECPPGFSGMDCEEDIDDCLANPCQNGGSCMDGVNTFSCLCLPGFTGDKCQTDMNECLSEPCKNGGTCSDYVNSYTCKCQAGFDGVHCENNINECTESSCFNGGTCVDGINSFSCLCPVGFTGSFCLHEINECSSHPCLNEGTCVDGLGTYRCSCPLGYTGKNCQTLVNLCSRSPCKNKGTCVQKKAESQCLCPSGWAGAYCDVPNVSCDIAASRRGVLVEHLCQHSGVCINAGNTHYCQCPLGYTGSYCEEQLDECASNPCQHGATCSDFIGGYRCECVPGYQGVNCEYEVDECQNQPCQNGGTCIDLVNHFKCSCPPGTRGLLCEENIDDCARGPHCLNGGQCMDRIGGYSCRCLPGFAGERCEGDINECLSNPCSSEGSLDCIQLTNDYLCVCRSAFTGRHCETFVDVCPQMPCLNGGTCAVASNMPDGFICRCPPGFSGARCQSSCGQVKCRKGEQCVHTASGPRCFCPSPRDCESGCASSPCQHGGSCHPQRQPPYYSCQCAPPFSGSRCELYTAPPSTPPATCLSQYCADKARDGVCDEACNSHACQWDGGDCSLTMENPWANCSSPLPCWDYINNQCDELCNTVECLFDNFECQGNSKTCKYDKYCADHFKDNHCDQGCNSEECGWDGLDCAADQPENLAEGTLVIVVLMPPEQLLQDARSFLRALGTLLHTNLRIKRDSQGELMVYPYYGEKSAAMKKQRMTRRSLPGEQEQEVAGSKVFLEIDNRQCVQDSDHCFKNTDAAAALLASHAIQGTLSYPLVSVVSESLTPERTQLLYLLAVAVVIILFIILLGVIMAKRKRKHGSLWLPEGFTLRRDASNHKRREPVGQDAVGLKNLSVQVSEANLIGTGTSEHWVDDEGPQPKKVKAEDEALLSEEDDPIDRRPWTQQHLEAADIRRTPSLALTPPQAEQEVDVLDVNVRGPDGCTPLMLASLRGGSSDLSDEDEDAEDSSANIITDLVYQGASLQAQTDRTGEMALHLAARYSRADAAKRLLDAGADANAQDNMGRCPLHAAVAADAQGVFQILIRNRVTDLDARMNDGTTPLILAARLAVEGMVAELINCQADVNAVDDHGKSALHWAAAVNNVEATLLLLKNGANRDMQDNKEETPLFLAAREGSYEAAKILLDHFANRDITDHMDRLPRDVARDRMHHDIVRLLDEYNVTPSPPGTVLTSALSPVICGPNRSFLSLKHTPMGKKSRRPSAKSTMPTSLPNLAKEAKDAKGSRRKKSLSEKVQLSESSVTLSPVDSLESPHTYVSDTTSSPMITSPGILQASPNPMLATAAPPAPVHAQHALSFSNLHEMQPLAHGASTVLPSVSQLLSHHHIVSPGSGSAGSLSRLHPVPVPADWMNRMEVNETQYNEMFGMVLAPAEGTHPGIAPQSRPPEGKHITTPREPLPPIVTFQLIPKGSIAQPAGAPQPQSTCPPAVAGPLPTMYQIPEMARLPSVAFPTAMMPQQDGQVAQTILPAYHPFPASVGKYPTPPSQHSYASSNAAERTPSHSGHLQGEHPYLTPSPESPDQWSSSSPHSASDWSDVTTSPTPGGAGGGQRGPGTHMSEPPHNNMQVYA

[6] = biological target: Pro-neuregulin-1, membrane-bound isoform (Homo sapiens) (UniProt Q02297); assay: NRG1 binders on small-molecule microarrays, primary screen, psychiatric disease protein project, biochemical, small-molecule microarray, fluorescence 635/667 (AID 1075); conditions: NRG1 binding, 635 nm fluorescence, higher = more signal;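 also: score combines 667 nm spot fluorescence with signal to noise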
Pro-neuregulin-1, membrane-bound isoform (Homo sapiens), sequence (Q02297 whole entry, looked up, the tested form may be a part, canonical isoform): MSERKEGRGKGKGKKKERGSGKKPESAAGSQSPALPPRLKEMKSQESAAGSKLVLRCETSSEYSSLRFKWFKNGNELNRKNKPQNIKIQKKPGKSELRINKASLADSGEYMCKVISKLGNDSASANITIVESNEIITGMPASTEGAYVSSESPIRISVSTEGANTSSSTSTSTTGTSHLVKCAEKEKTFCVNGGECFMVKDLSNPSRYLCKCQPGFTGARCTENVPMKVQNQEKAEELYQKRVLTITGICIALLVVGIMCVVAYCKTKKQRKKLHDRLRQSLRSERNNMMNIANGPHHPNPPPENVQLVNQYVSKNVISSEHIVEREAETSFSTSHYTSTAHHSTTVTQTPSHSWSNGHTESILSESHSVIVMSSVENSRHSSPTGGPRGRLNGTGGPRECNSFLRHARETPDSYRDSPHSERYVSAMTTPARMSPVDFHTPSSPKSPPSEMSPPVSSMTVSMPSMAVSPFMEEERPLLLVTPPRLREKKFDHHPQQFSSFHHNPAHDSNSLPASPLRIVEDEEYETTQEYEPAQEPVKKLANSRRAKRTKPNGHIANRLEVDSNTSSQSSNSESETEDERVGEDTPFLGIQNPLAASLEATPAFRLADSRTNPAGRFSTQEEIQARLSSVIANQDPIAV

[7] = test system: Neuregulin-1 EGF-like domain; assay: binders of neuregulin-1 EGF-like domain, primary screen, biochemical, small-molecule microarray, 635 nm fluorescence (AID 1081); conditions: small-molecule microarray binding, higher = more signal;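 also: binding of the protein to compounds printed on small-molecule microarray slides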
[8] = FRG1 promoter luciferase signal modulators, primary screen, FRG1 inhibition for FSHD, cell-based, C2C12 myotubes, firefly/Renilla luciferase, luminescence (AID 1084); conditions: higher = more signal, called active from +8 up or from −8 down
[9] = binders of probe aFST on microarray, primary screen, stem cell growth factor project, biochemical, small-molecule microarray, fluorescence 635/667 (AID 1086); conditions: higher = more signal;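 also: score merges 667 nm fluorescence with signal-to-noise of each printed compound spot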
[10] = binders of probe aHhip on microarray, primary screen, stem cell growth factor project, biochemical, small-molecule microarray, fluorescence 635/667 (AID 1087); conditions: higher = more signal;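 also: score merges spot fluorescence at 667nm with spot signal to noise ratio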

C=C(CCCC)/C(=C/C[C@@H](OC(=O)c1ccncc1)c1ccc(OCCO)cc1)c1cc(C(=O)OC)ccc1OC
composite z-score [1]: -0.356
composite z-score [2]: 0.807
composite z-score [3]: -0.129
composite z-score [4]: 0.63
composite z-score [5]: -0.0009
composite z-score [6]: 0.382
composite z-score [7]: 1.01
z-score [8]: 5.07 (inactive)
composite z-score [9]: -0.0132
composite z-score [10]: -0.217

COC(=O)[C@@]1(Cc2ccc(F)cc2)[C@H]2c3cc(C(=O)N4CCCC4)n(Cc4ccc(S(C)(=O)=O)cc4)c3C[C@H]2CN1C(=O)c1ccccc1
composite z-score [1]: 0.635
composite z-score [2]: -0.266
composite z-score [3]: 0.29
composite z-score [4]: 0.983
composite z-score [5]: 1.55
composite z-score [6]: 1.88
composite z-score [7]: 0.859
z-score [8]: -0.205 (inactive)
composite z-score [9]: 2.09
composite z-score [10]: -0.0169

COC(=O)[C@@]1(Cc2ccc(F)cc2)[C@H]2c3cc(C(=O)N(C)C)n(Cc4cc(F)c(F)c(F)c4)c3C[C@H]2CN1C(=O)c1ccccc1
composite z-score [1]: 0.293
composite z-score [2]: -0.528
composite z-score [3]: 0.261
composite z-score [4]: 0.593
composite z-score [5]: 1.77
composite z-score [6]: 1.61
composite z-score [7]: 0.971
z-score [8]: 0.621 (inactive)
composite z-score [9]: 1.88
composite z-score [10]: 0.142

CC(CO)N1C(=O)[C@@H]2C3C(=O)OCCC/C=C\[C@H]3OC23C=CCN(C(C)(C)C)C(=O)[C@@H]13 (stereo not given in full)
composite z-score [1]: 0.104
composite z-score [2]: 0.733
composite z-score [3]: -0.0971
composite z-score [4]: 0.255
composite z-score [5]: 0.162
composite z-score [6]: 0.182
composite z-score [7]: 1.17
z-score [8]: -1.23 (inactive)
composite z-score [9]: -0.269
composite z-score [10]: 0.0373

COc1ccc([Si](C)(C)[C@@H]2[C@@H](CCO)O[C@]3(C(=O)N(Cc4ccc(N(C=O)c5ccccc5)cc4)c4ccccc43)[C@H]2C)cc1
composite z-score [1]: 0.235
composite z-score [2]: 0.0422
composite z-score [3]: -0.0332
composite z-score [4]: 0.255
composite z-score [5]: 0.719
composite z-score [6]: 0.508
composite z-score [7]: 0.565
z-score [8]: -3.73 (inactive)
composite z-score [9]: 0.643
composite z-score [10]: -0.0994

CC(C)C(=C=CC[C@H](O)c1ccc(OCCO)cc1)CCO
composite z-score [1]: -0.0762
composite z-score [2]: 0.887
composite z-score [3]: -0.1
composite z-score [4]: 0.904
composite z-score [5]: 0.255
composite z-score [6]: 1.69
composite z-score [7]: 0.895
z-score [8]: 0.305 (inactive)
composite z-score [9]: 0.326
composite z-score [10]: -0.0994

C=CCNC(=O)[C@@H]1[C@H]2C(=O)O[C@H](c3ccccc3)[C@H](c3ccccc3)N2[C@H](c2ccc(OCCO)cc2)[C@@]12C(=O)Nc1ccc(C#CCC(C(=O)OC)C(=O)OC)cc12
composite z-score [1]: 0.148
composite z-score [2]: 0.694
composite z-score [3]: 0.0185
composite z-score [4]: 0.721
composite z-score [5]: 0.89
composite z-score [6]: 1.81
composite z-score [7]: 1.3
z-score [8]: 0.141 (inactive)
composite z-score [9]: 0.452
composite z-score [10]: 0.0505

COC(=O)[C@@]1(Cc2ccc(OC)cc2)[C@H]2c3cc(C(=O)N4CCCC4)n(Cc4ccc(O)c(OC)c4)c3C[C@H]2CN1C(=O)c1ccccc1
composite z-score [1]: 1.41
composite z-score [2]: 1.14
composite z-score [3]: 0.694
composite z-score [4]: 0.777
composite z-score [5]: 1.1
composite z-score [6]: 1.83
composite z-score [7]: 1.1
z-score [8]: 0.665 (inactive)
composite z-score [9]: 2.28
composite z-score [10]: 2.44

CCCC[C@@H]1C[C@H]1[C@@H](NC(=O)c1cccs1)c1ccc(-c2ccccc2)cc1
composite z-score [1]: 0.108
composite z-score [2]: 0.0945
composite z-score [3]: 0.189
composite z-score [4]: 0.486
composite z-score [5]: 0.146
composite z-score [6]: -0.0051
composite z-score [7]: 0.411
z-score [8]: -0.621 (inactive)
composite z-score [9]: 0.151
composite z-score [10]: 0.2

C=CC[C@@]12N=C(c3ccc(OCCCO)cc3)O[C@@H]1c1ccccc1N(C)C2=O
composite z-score [1]: 0.463
composite z-score [2]: 0.233
composite z-score [3]: 0.128
composite z-score [4]: 0.638
composite z-score [5]: 0.8
composite z-score [6]: 1.38
composite z-score [7]: 1.31
z-score [8]: 1.72 (inactive)
composite z-score [9]: 0.593
composite z-score [10]: 0.0972

C=CCC(OC(C)=O)[C@@H]1[C@@H](N(Cc2cccc3ccccc23)C(=O)c2ccc(-c3ccccc3)cc2)c2cc(OCCCO)ccc2N1C(=O)c1ccc2ccccc2c1 (stereo not given in full)
composite z-score [1]: -0.484
composite z-score [2]: 0.306
composite z-score [3]: -0.0647
composite z-score [4]: -0.0203
composite z-score [5]: 0.104
composite z-score [6]: 0.148
composite z-score [7]: 0.0031
z-score [8]: -0.0039 (inactive)
composite z-score [9]: 0.131
composite z-score [10]: 0.0722

COC(=O)[C@@]1(Cc2ccc(OC)cc2)[C@H]2c3cc(C(=O)N4CCCC4)n(CCN4CNCC4=O)c3C[C@H]2CN1C(=O)c1ccccc1
composite z-score [1]: 2.52
composite z-score [2]: 0.873
composite z-score [3]: 0.797
composite z-score [4]: 1.22
composite z-score [5]: 1.4
composite z-score [6]: 1.78
composite z-score [7]: 1.45
z-score [8]: 0.632 (inactive)
composite z-score [9]: 2.37
composite z-score [10]: 3.13

COc1ccc(C(=O)Nc2ccc(CN3C(=O)[C@]4(O[C@H](CCO)[C@@H]([Si](C)(C)c5ccc(OC)cc5)[C@@H]4C)c4ccccc43)cc2)cc1
composite z-score [1]: -0.329
composite z-score [2]: 0.0876
composite z-score [3]: -0.087
composite z-score [4]: 0.245
composite z-score [5]: 0.561
composite z-score [6]: 0.77
composite z-score [7]: 0.836
z-score [8]: -4.05 (inactive)
composite z-score [9]: 0.305
composite z-score [10]: 0.432

O=C1c2ccccc2[C@](Cc2ccccc2I)(C(=O)NCCN2CCOCC2)[C@H](c2ccc(CO)cc2)N1C1CCCCC1
composite z-score [1]: 0.446
composite z-score [2]: 0.473
composite z-score [3]: -0.0181
composite z-score [4]: 0.352
composite z-score [5]: 1.39
composite z-score [6]: 0.738
composite z-score [7]: 1.22
z-score [8]: -4.42 (inactive)
composite z-score [9]: 1.19
composite z-score [10]: 0.259

COc1ccc(C(O)C2C=CC3C(=O)N(Cc4ccccc4)C(=O)C3N2n2cnnc2)cc1OCc1ccccc1 (stereo not given)
composite z-score [1]: -0.0405
composite z-score [2]: -0.209
composite z-score [3]: -0.0996
composite z-score [4]: 0.193
composite z-score [5]: -0.0176
composite z-score [6]: 0.834
composite z-score [7]: 0.613
z-score [8]: 0.364 (inactive)
composite z-score [9]: 0.777
composite z-score [10]: -0.0296

C=C(COC)C(=O)CC[C@@H](OC(C)=O)c1ccc(CO)o1
composite z-score [1]: -0.263
composite z-score [2]: 0.0091
composite z-score [3]: -0.147
composite z-score [4]: 0.764
composite z-score [5]: -0.102
composite z-score [6]: -0.0949
composite z-score [7]: 0.611
z-score [8]: 0.632 (inactive)
composite z-score [9]: 0.316
composite z-score [10]: 0.142

C=CCOC(=O)[C@H]1[C@@H]2C(=O)O[C@@H](c3ccccc3)[C@@H](c3ccccc3)N2[C@@H](c2ccc(OCCOC(=O)[C@@H]3C[C@@H]4C(=O)N[C@@H](CCCCNC(C)=O)C(=O)N4[C@@H]3c3ccc(O)cc3)cc2)[C@]12C(=O)Nc1ccccc12
composite z-score [1]: -0.475
composite z-score [2]: 0.973
composite z-score [3]: -0.0512
composite z-score [4]: 0.483
composite z-score [5]: 0.795
composite z-score [6]: 1.26
composite z-score [7]: 1.32
z-score [8]: 0.159 (inactive)
composite z-score [9]: -0.0579
composite z-score [10]: 0.0176

CC(C)N1C(=O)C[C@@](C(=O)NCC(F)(F)F)(c2ccc([N+](=O)[O-])cc2)[C@H]1c1ccc(CO)cc1
composite z-score [1]: 0.27
composite z-score [2]: 0.513
composite z-score [3]: -0.147
composite z-score [4]: -0.336
composite z-score [5]: -0.545
composite z-score [6]: 0.769
composite z-score [7]: 0.541
z-score [8]: -0.468 (inactive)
composite z-score [9]: -0.531
composite z-score [10]: -0.0994

C=CCN1C(=O)[C@@]2(CC=C)N=C(c3ccc(OCCCO)cc3)O[C@H]2c2ccccc21
composite z-score [1]: 0.529
composite z-score [2]: 0.194
composite z-score [3]: 0.0606
composite z-score [4]: -0.0534
composite z-score [5]: 1.38
composite z-score [6]: 1.3
composite z-score [7]: 1.37
z-score [8]: -2.47 (inactive)
composite z-score [9]: 0.835
composite z-score [10]: -0.318

COC(=O)[C@H](Cc1ccccc1)N1CC2=C[C@@H](C3CC3)n3c(=O)n(C)c(=O)n3[C@H]2[C@@H]1[C@@H](O)Cc1ccccc1
composite z-score [1]: -0.575
composite z-score [2]: 1.5
composite z-score [3]: 0.0066
composite z-score [4]: 0.369
composite z-score [5]: 0.319
composite z-score [6]: 0.323
composite z-score [7]: 0.997
z-score [8]: 0.892 (inactive)
composite z-score [9]: 0.559
composite z-score [10]: -0.296

COc1ccccc1CN1C(=O)c2ccccc2[C@@H](C(=O)NC2CC2)[C@@H]1c1ccc(CO)cc1
composite z-score [1]: 0.11
composite z-score [2]: 0.293
composite z-score [3]: 0.0233
composite z-score [4]: 0.986
composite z-score [5]: 1.48
composite z-score [6]: 1.12
composite z-score [7]: 1.29
z-score [8]: -3.17 (inactive)
composite z-score [9]: 0.592
composite z-score [10]: 0.075

C=CC(=C)[C@H]1Oc2ccccc2S(=O)(=O)N2CCC[C@@H]12
composite z-score [1]: 0.289
composite z-score [2]: 0.196
composite z-score [3]: -0.116
composite z-score [4]: -0.185
composite z-score [5]: -0.128
composite z-score [6]: -0.57
composite z-score [7]: -0.595
z-score [8]: -0.0188 (inactive)
composite z-score [9]: 0.303
composite z-score [10]: -0.329

CCCCCCc1nc(-c2ccc(OC)nc2)cc2c1[Si](C(C)C)(C(C)C)O[C@H]2c1ccccc1
composite z-score [1]: -0.16
composite z-score [2]: -0.0924
composite z-score [3]: 0.0131
composite z-score [4]: 0.0809
composite z-score [5]: 0.144
composite z-score [6]: -0.384
composite z-score [7]: -0.821
z-score [8]: -0.566 (inactive)
composite z-score [9]: -0.546
composite z-score [10]: -0.146
